The record followed here is PubChem BioAssay AID1851 (National Center for Advancing Translational Sciences (NCATS), 2009).

Screen size: about 16,000 compounds; about 5,800 (36%) were called active. Another 23% or so got no clear call; they are omitted. This is one part of the list. Values without a mark were called inactive. Calls come from the whole dose curve; as a rule, active = well fitted curve in the direction sought with a large enough effect; inconclusive = small, poorly fitted or top-dose-only effect, or effect the other way; inactive = no such curve, though single readings can be large or run the other way.
% is set by controls: 0 for no effect and ±100 for the full control effect.

The target of the test is Cytochrome P450 2C19 (Homo sapiens) (UniProt P33261). Put plainly: Cytochrome panel assay with activity outcomes. The settings on record: recombinant CYP, pro-luciferin dealkylation, luminescence, p450-cyp2c19; series mostly up to 57.1 µM; activity, negative = inhibition: at the top concentration. Here is the method: The P450 gene superfamily is involved in the metabolism and clearance of xenobiotics. This assay used various human CYP P450 isozymes to measure the dealkylation of various pro-luciferin substrates to luciferin. The luciferin is then measured by luminescence after the addition of a luciferase detection reagent. Pro-luciferin substrate concentration in the assay was equal to its KM for its CYP P450 isozyme. Inhibitors and some substrates limit the production of luciferin, and decrease measured luminescence.
Sequence of Cytochrome P450 2C19 (Homo sapiens) (P33261 whole entry, looked up): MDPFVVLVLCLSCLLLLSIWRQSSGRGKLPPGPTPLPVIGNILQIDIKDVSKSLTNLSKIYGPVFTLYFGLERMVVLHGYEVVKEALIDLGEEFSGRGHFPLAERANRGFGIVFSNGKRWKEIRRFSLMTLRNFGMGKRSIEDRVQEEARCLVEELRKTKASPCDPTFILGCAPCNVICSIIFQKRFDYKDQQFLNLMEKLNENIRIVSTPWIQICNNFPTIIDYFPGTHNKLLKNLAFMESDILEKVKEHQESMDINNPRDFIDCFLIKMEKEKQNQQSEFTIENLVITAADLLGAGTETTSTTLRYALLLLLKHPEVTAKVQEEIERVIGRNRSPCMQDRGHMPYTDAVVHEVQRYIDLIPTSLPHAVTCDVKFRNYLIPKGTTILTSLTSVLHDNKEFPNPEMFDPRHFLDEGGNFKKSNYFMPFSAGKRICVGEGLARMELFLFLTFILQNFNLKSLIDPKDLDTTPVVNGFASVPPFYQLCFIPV
NCGC Assay Protocol Summary:
1, Reagent, 2 uL, Isozyme and Pro-Luciferin
2, Library compounds, 23 nl, 40 uM to 0.24 nM dilution series
3, Controls, 23 nl, Isozyme specific inhibitor
4, Reagent, 2 uL, NADPH regeneration solution
5, Incubation time, 60 min, Isozyme specific temperature
6, Reagent, 4ul, Detection reagent
7, Incubation time, 20 min, Isozyme specific temperature
8, Detection, 1 sec, ViewLux luminescent read
The luciferase-based P450-GloTM Screening Systems were obtained from Promega (Madison, WI) for CYP 1A2 (V9770), CYP 2C9 (V9790), CYP2 C19 (V9880), CYP 2D6 (V9890), and CYP 3A4 Luciferin-PPXE (V9910) and were adapted for 1,536-well microplates and an automated protocol. The control compounds furafylline for 1A2 (F124), sulfaphenazole for CYP 2C9 (S0758), ketoconazole for CYP 2C19 (K1003), quinidine for 2D6 (Q3625), and ketoconazole for 3A4 (K1003) were purchased from Sigma Aldrich (St. Louis, MO). Recombinant P450 enzymes were obtained from baculovirus constructs expressed in insect cells (BD/Gentest).
Medium-binding white solid Kalypsys plates used. Mixtures kept on ice. 1A2: 10 nM 1A2, 100 uM Luc-ME, 100 mM KPO4; 2C9: 10 nM 2C9, 100 uM Luc-H, 25 mM KPO4; 2C19: 5 nM 2C19, 10 uM Luc-H EGE, 50 mM KPO4; 2D6: 5 nM 2D6, 30 uM Luc-ME EGE, 100 mM KPO4; 3A4: 10 nM, 25 uM Luc-PPXE. All amounts are reflected in their final concentration, working concentration is 2x.
NADPH regeneration solution: 1.3 mM NADP+, 3.3 mM glucose-6-phosphate, 3.3 mM MgCl2, 0.4 U/mL glucose-6-phosphate dehydrogenase for all isozymes, 200 mM KPO4 for 3A4. Mixture prepared at RT but kept on ice during automated run.
RT incubation in auxilliary plate hotel for 1A2, 2D6, and 3A4; 37C for 2C9 and 2C19.
Keywords: P450, CYP1A2, CYP2C19, CYP2C9, CYP2D6, CYP3A4, Luciferase, MLSMR, MLSCN, NIH Roadmap, qHTS, NCGC
Take `Cc1sc2ccccc2c1CC1=NCCN1`: the “activity, negative = inhibition” value is -17.4%.

Take `Cc1ccc(S(=O)(=O)O[C@H]2CN3CCC2CC3)cc1`: the “activity, negative = inhibition” value is 21.1% [at 11.4 µM].

For `O=C(Nc1ccc(C(F)(F)F)cc1)c1cccn(Cc2ccc3c(c2)OC(F)(F)O3)c1=O`, the AC50 is 3.16 µM (active).

As to `CCCN1CCO[C@@H]2c3cc(O)ccc3OC[C@@H]21`, the AC50 was 10 µM (active). As to `CCOP(=O)(OCC)C(NC(=O)C(Cl)Cl)C(Cl)(Cl)Cl` (stereo not given), the AC50 is 10 µM (active).

`O=C(O)c1ccccc1-c1c2cc(Br)c(=O)cc-2oc2[c]([Hg])c(O)c(Br)cc12`: the AC50 was 3.16 µM (active).

Turning to `CC[C@@](O)(C(=O)O)c1cc2n(c(=O)c1CO)Cc1cc3ccccc3nc1-2`, the activity, negative = inhibition was 16.3% [at 11.4 µM].

`c1ccc(N2CC[C@@]3(CCCNC3)C2)nc1`: the “activity, negative = inhibition” value was 10.5%.

Consider `Cc1nccc2c1[nH]c1ccccc12`, for which the AC50 result is “inactive”.

With `CNC(C)Cc1ccccc1Sc1ccc(O)cc1` (stereo not given), the half-maximal activity concentration (AC50) was 10 µM (active).

Turning to `CC(=O)[C@@H]1CC[C@@H]2[C@@H]3CC=C4C[C@H](OS(=O)(=O)O)CC[C@@]4(C)[C@H]3CC[C@]21C`, the “activity, negative = inhibition” value is -13.8%.

As to `OC1(c2ccc(Cl)cc2)CCN(Cc2c[nH]c3ccccc23)CC1`, the AC50 entry was “inactive”.

As to `COc1cc2c3cc1Oc1c(O)c(OC)cc4c1[C@@H](Cc1ccc(cc1)Oc1cc(ccc1O)C[C@H]3N(C)CC2)N(C)CC4`, the activity, negative = inhibition is -11% [at 11.4 µM].

In the case of `CCCc1cc2c(n1Cc1cccc(Cl)c1)C(C)C1CN(C(=O)c3ccccc3)C(C)(C(=O)OC)C21` (stereo not given), the AC50 is 15.8 µM (active).

On to `COC(=O)[C@@H]1c2cc3c(c(O)c2[C@@H](O)C[C@]1(C)O)C(=O)c1c(O)cc2c(c1C3=O)O[C@H]1O[C@@]2(C)[C@@H](O)[C@H](N(C)C)[C@H]1O`, for which the activity, negative = inhibition is -43.8% [at 11.4 µM].

For the compound `CC(=O)NBr`, the “activity, negative = inhibition” value was -7.32%.

Take `N[C@H](Cc1c[nH]c2ccccc12)P(=O)(O)O`: the activity, negative = inhibition is 13.8% [at 11.4 µM].

In the case of `CCCN(CCC)C(=O)Cc1c(-c2ccc(Cl)cc2)nc2c(Cl)cc(Cl)cn12`, the “activity, negative = inhibition” value was 16.9%.

Regarding `C[C@H](N)Cc1c[nH]c2ccc(O)cc12`, the “activity, negative = inhibition” value was -14.3%.

As usually defined, the AC50 is the concentration at which the activity in the assay is half-maximal.

Turning to `N#Cc1ccc(CN2CCCC3(CCN(C(=O)Oc4ccccc4)CC3)C2)cc1`, the “activity, negative = inhibition” value was 22.4%.

For `C=CCN1C[C@@H](C)N([C@H](c2ccc(C(=O)N(CC)CC)cc2)c2cccc(OC)c2)C[C@H]1C`, the “activity, negative = inhibition” value is -13.5%.

On to `CN1CC[C@@]23c4ccccc4N[C@H]1[C@]21CCN(C)[C@@H]3Nc2ccccc21`, for which the “activity, negative = inhibition” value was 15.2% [at 25.6 µM].

For the compound `Nc1ccc(CCN2CCN(c3cccc(C(F)(F)F)c3)CC2)cc1`, the AC50 was 7.94 µM (active).

Turning to `C[N+]1(C)[C@@H]2CC(OC(=O)[C@@H](CO)c3ccccc3)C[C@@H]1[C@H]1O[C@H]12` (stereo not given in full), the “activity, negative = inhibition” value is 26.7% [at 11.4 µM].

For the compound `C[C@@H](C(=O)OC1C[C@H]2CC[C@@H](C1)N2C)c1ccc(Br)cc1` (stereo not given in full), the “activity, negative = inhibition” value is -8.86%.

Take `CCCn1c(=O)c2[nH]c(C3CCCC3)nc2n(CCCOC(=O)c2ccc(S(=O)(=O)F)cc2)c1=O`: the “activity, negative = inhibition” value is 4.89%.

Consider `CC(C)C[C@H]1C(=O)N2CCC[C@@H]2[C@]2(O)O[C@](NC(=O)[C@H]3C=C4c5cccc6[nH]c(Br)c(c56)C[C@H]4N(C)C3)(C(C)C)C(=O)N12`, for which the AC50 result is “inactive”.

In the case of `S=C=Nc1cccc(C2(N3CCCCC3)CCCCC2)c1`, the “activity, negative = inhibition” value was -29.9%.

As for `CC(C)[C@@H]1CN[C@H](C(=O)O)[C@@H]1CC(=O)O`, the “activity, negative = inhibition” value was -4.7%.

`COc1ccc2[nH]c3c(c2c1)CCN=C3C`: the “activity, negative = inhibition” value is -3.57% [at 25.6 µM].

In the case of `Cc1c(C(=O)c2ccc3ccccc3c2)c2cccc3c2n1[C@H](CN1CCOCC1)CO3`, the AC50 entry was “inactive”.

For `COc1ccc(C[C@H]2NC[C@H](O)[C@@H]2OC(C)=O)cc1`, the AC50 is 3.16 µM (active).

In the case of `O=C(Nc1cccc(F)c1)N1CC2(CCNCC2)C1`, the “activity, negative = inhibition” value is -10.4%.

Regarding `C(#CCN1CCCC1)CN1CCCC1`, the activity, negative = inhibition is -1.49% [at 25.6 µM].

As to `CC(C)[N+](C)(CCC(C(N)=O)(c1ccccc1)c1ccccc1)C(C)C`, the “activity, negative = inhibition” value was -4.45% [at 25.6 µM].

Take `CC[C@H](Oc1ccc(Cl)cc1)C(=O)OC1C[C@H]2CC[C@@H](C1)N2C` (stereo not given in full): the AC50 was 0.0158 µM (active).

As to `CC[C@@H]1[C@@H]2C[C@H]3[C@H]4N(C)c5ccccc5[C@@]45C[C@@H]([C@@H]2[C@@H]5O)N3[C@H]1O`, the activity, negative = inhibition is 7.83% [at 25.6 µM].

For the compound `O=C(OC1CCN(CCCl)CC1)C(c1ccccc1)c1ccccc1`, the “activity, negative = inhibition” value was -33.4%.

On to `C[C@@H]1O[C@H](O[C@H]2C[C@@H](O)[C@@]3(CO)[C@H]4[C@@H](O)C[C@]5(C)[C@@H](C6=CC(=O)OC6)CC[C@]5(O)[C@H]4CC[C@]3(O)C2)[C@@H](O)[C@H](O)[C@@H]1O`, for which the “activity, negative = inhibition” value was -10.4% [at 25.6 µM].

On to `CC(C(=O)c1c[nH]c2ccccc12)N1CCSCC1` (stereo not given), for which the AC50 was 8.91 µM (active).

On to `O=C(Nc1ccc(Cl)cc1C(=O)c1ccccc1)c1ccco1`, for which the AC50 was 4.47 µM (active).

As to `CC(C)N(CC[C@@](C(N)=O)(c1ccccc1)c1ccccn1)C(C)C`, the AC50 result is “inactive”.

On to `COc1cc(C[C@H](C)N)c(OC)cc1I`, for which the AC50 result is “inactive”.

`[N-]=[N+]=CC(=O)CC[C@H](N)C(=O)O`: the activity, negative = inhibition is 0.0153% [at 11.4 µM].

With `C[C@H](N)[C@@H](O)c1ccccc1`, the activity, negative = inhibition is 20.9% [at 25.6 µM].
